KKLEB cytotox: reduces viability of KKLEB cystic fibrosis airway cells; AID 602141; 360,000 tested, 0.36% active; activity change (cytotoxicity), % at 5 µM; KKLEB CF airway cells viability, ATPlite luminescence, overnight; active compounds read low; cells stimulated with P. aeruginosa culture filtrate;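 active means corrected activity change at or below -50% at 5 µM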
HIF-2a block: inhibitors of HIF-2a; 786-0 RCC cells HIF-2a reporter, luciferase luminescence, overnight; inhibition, % at 18.8 µM; 360,000 tested, 0.72% active; AID 624352;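 active means inhibition of the luminescence signal of 40% or more relative to plate controls, in a single-dose primary screen at 18.75 µM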
Peg3 promoter: inhibitors of Peg3 promoter. HeLa PEG-Prom luciferase reporter, luminescence, overnight. 360,000 tested, 1.7% active. inhibition, % at 20 µM. AID 588405;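 active means inhibition of at least 50% at 20 µM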
MITF TRPM1 inh: MITF TRPM1 promoter inhibition in SK-MEL-5 cells | 330,000 tested, 0.83% active | SK-MEL-5 TRPM1 promoter luciferase, 24 h | inhibition, % at 12.5 µM;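 active means mean inhibition across replicates of 60% or more, whatever share of single replicates reaches that level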
Shn3 3UTR inh: reduces Shn3 3'UTR luciferase signal in osteoblasts | Clone20 osteoblast Shn3 3'UTR firefly luciferase, 24 h | 360,000 tested, 0.52% active | inhibition, % at 12.5 µM;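 active means mean inhibition of at least 75% with every replicate also reaching 75%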
CF NFkB block: cystic fibrosis NF-kB activation inhibition; KKLEB NF-kB-GFP reporter, PAF-induced, GFP fluorescence overnight; inhibition, % at 5 µM; 360,000 tested, 0.86% active; AID 588850;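 active means at least 50% inhibition at 5 µM, scaled per plate between neutral and stimulator controls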;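 further: PAF is a Pseudomonas aeruginosa culture filtrate used as stimulus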
Hits are given with their value; ! = a repeat was not active. Compounds with a hit are over-represented: about 2.7% of the library has one in this group of screens.

What do the screens show for `Cc1ccc(-n2ncc3c(N4CCN(c5ccccc5)CC4)ncnc32)c(C)c1`?
KKLEB cytotox: inactive; HIF-2a block: inactive; Peg3 promoter: 97; MITF TRPM1 inh: inactive; Shn3 3UTR inh: inactive; CF NFkB block: inactive

How did CN(C)c1ccc(CCc2ccc(N)cc2)cc1 do in these assays?
KKLEB cytotox: inactive; HIF-2a block: 82.6; Peg3 promoter: inactive; MITF TRPM1 inh: inactive; Shn3 3UTR inh: inactive; CF NFkB block: inactive

How did CCOc1ccc(-n2c(-c3ccccc3)c[n+]3c2CCC3)cc1 do in these assays?
KKLEB cytotox: inactive; HIF-2a block: inactive; Peg3 promoter: inactive; MITF TRPM1 inh: inactive; Shn3 3UTR inh: 84.4; CF NFkB block: inactive

What do the screens show for `CCOc1ccccc1NC(=O)NCc1ccc2c(c1)OCO2`?
KKLEB cytotox: inactive; HIF-2a block: inactive; Peg3 promoter: 67.7; MITF TRPM1 inh: inactive; Shn3 3UTR inh: inactive; CF NFkB block: inactive

Results for CCCCOc1ccc(Br)cc1CSC(=N)N ?
KKLEB cytotox: inactive; HIF-2a block: inactive; Peg3 promoter: 105.0; MITF TRPM1 inh: inactive; Shn3 3UTR inh: 91.6; CF NFkB block: inactive

How did OC[C@@H]1CN(Cc2ccccc2)C[C@H](n2cnc3c(NCc4ccc(F)cc4)ncnc32)O1 do in these assays?
KKLEB cytotox: inactive; HIF-2a block: inactive; Peg3 promoter: inactive; Shn3 3UTR inh: inactive; CF NFkB block: inactive

Results for CC(C)CCNC(=O)c1ccc(CSCc2cccc(F)c2)o1 ?
KKLEB cytotox: inactive; HIF-2a block: inactive; Peg3 promoter: inactive; MITF TRPM1 inh: inactive; Shn3 3UTR inh: inactive; CF NFkB block: inactive

What do the screens show for `Cc1cccc(C)c1NC(=O)c1csc([C@@H]2O[C@H](CO)[C@H](O)[C@H](O)[C@H]2O)n1`?
KKLEB cytotox: inactive; HIF-2a block: inactive; Peg3 promoter: inactive; Shn3 3UTR inh: inactive; CF NFkB block: inactive

Results for Nc1c(S(=O)(=O)c2ccccc2)c2nc3ccccc3nc2n1/N=C/c1cccc(O)c1 ?
KKLEB cytotox: inactive; HIF-2a block: inactive; Peg3 promoter: 87.0; MITF TRPM1 inh: inactive; Shn3 3UTR inh: inactive; CF NFkB block: inactive

What do the screens show for `Cc1ccc(NC(=O)C2(C)CCN2C(=O)Cc2ccc(C(C)(C)C)cc2)cc1C` (configuration not stated)?
KKLEB cytotox: inactive; HIF-2a block: inactive; Peg3 promoter: inactive; Shn3 3UTR inh: inactive; CF NFkB block: inactive

Results for CC(C)CN(C(=O)COC(=O)C12CC3CC(CC(C3)C1)C2)c1c(N)n(Cc2ccccc2)c(=O)[nH]c1=O ?
KKLEB cytotox: inactive; HIF-2a block: inactive; Peg3 promoter: inactive; MITF TRPM1 inh: 87.5; Shn3 3UTR inh: inactive; CF NFkB block: inactive

How did CCOc1ccccc1OCCCC(=O)Nc1cc(S(=O)(=O)N2CCOCC2)ccc1OC do in these assays?
KKLEB cytotox: inactive; HIF-2a block: inactive; Peg3 promoter: inactive; MITF TRPM1 inh: inactive; Shn3 3UTR inh: inactive; CF NFkB block: inactive

Results for Cc1ccc(C(C)C)c(OCc2nn(CC(=O)c3ccc(OC(F)F)cc3)c3[n+]2CCCCC3)c1 ?
KKLEB cytotox: inactive; HIF-2a block: inactive; Peg3 promoter: 105.4; MITF TRPM1 inh: 102.3; Shn3 3UTR inh: inactive; CF NFkB block: inactive

What do the screens show for `CCNC(=O)C1(C)CCN(C(=O)c2ccccc2OC(F)(F)F)C1` (configuration not stated)?
KKLEB cytotox: inactive; HIF-2a block: inactive; Peg3 promoter: inactive; Shn3 3UTR inh: inactive; CF NFkB block: inactive

How did NCC(c1ccc(Cl)cc1Cl)c1c[nH]c2ccccc12 (configuration not stated) do in these assays?
KKLEB cytotox: inactive; HIF-2a block: inactive; Peg3 promoter: 96; MITF TRPM1 inh: inactive; Shn3 3UTR inh: inactive; CF NFkB block: inactive

Results for CC1(C(=O)NS(=O)(=O)c2ccccc2Cl)CCN1C(=O)c1ccccc1 (configuration not stated) ?
KKLEB cytotox: inactive; HIF-2a block: inactive; Peg3 promoter: inactive; Shn3 3UTR inh: inactive; CF NFkB block: inactive

How did CCOc1ccccc1CNC(=O)c1ccc2nc(N3CCOCC3)sc2c1 do in these assays?
KKLEB cytotox: inactive; HIF-2a block: inactive; Peg3 promoter: inactive; Shn3 3UTR inh: inactive; CF NFkB block: inactive

How did COCCn1ccc2c(OCC(=O)Nc3cc(OC)ccc3OC)cccc2c1=O do in these assays?
KKLEB cytotox: inactive; HIF-2a block: inactive; Peg3 promoter: 52; MITF TRPM1 inh: inactive; Shn3 3UTR inh: inactive; CF NFkB block: inactive

What do the screens show for `COc1cc(Nc2ccccn2)cc(C(=O)Nc2cccc(C(F)(F)F)c2)c1`?
KKLEB cytotox: inactive; HIF-2a block: inactive; Peg3 promoter: 81!; MITF TRPM1 inh: inactive; Shn3 3UTR inh: inactive; CF NFkB block: inactive

Results for CN=c1sc(C(=O)Nc2ccccc2)c(C)n1C ?
KKLEB cytotox: inactive; HIF-2a block: inactive; Peg3 promoter: inactive; MITF TRPM1 inh: inactive; Shn3 3UTR inh: inactive; CF NFkB block: inactive

Results for c1ccc2c(c1)oc1c(N3CCOCC3)ncnc12 ?
KKLEB cytotox: inactive; HIF-2a block: inactive; Peg3 promoter: inactive; MITF TRPM1 inh: inactive; Shn3 3UTR inh: inactive; CF NFkB block: inactive

How did FC(F)(F)c1cc(CCN2CCNC[C@@H]2CC2CCCCC2)cc(C(F)(F)F)c1 do in these assays?
KKLEB cytotox: inactive; HIF-2a block: inactive; Peg3 promoter: 96; MITF TRPM1 inh: 64; Shn3 3UTR inh: inactive; CF NFkB block: inactive

Results for Cc1ccc(-c2nnc(N3CCC(C)CC3)c3ccccc23)cc1C ?
KKLEB cytotox: inactive; HIF-2a block: inactive; Peg3 promoter: inactive; MITF TRPM1 inh: inactive; Shn3 3UTR inh: 91; CF NFkB block: inactive

Results for Nc1c(N(Cc2ccccc2)C(=O)COc2ccc([N+](=O)[O-])cc2)c(=O)[nH]c(=O)n1Cc1ccccc1 ?
KKLEB cytotox: inactive; HIF-2a block: inactive; Peg3 promoter: inactive; MITF TRPM1 inh: inactive; Shn3 3UTR inh: inactive; CF NFkB block: inactive

What do the screens show for `Cc1cc(SCC(=O)N/N=C/c2ccc(O)c(O)c2O)c(C)cc1Br`?
KKLEB cytotox: inactive; HIF-2a block: inactive; Peg3 promoter: inactive; MITF TRPM1 inh: 65; Shn3 3UTR inh: inactive; CF NFkB block: inactive

How did FC(F)(F)c1nc(-c2cccs2)ncc1-c1nnnn1-c1ccc(Cl)cc1 do in these assays?
KKLEB cytotox: inactive; HIF-2a block: inactive; Peg3 promoter: 68.6; MITF TRPM1 inh: inactive; Shn3 3UTR inh: 85.9; CF NFkB block: inactive

Results for COc1cccc(/C=N/NC(=O)C(=O)Nc2ccccc2OC(F)(F)C(F)F)c1O ?
KKLEB cytotox: inactive; HIF-2a block: inactive; Peg3 promoter: inactive; MITF TRPM1 inh: 72.8; Shn3 3UTR inh: inactive; CF NFkB block: inactive

What do the screens show for `CC1C(=O)N2CCCc3cc(S(=O)(=O)N(C)c4ccccc4)cc1c32` (configuration not stated)?
KKLEB cytotox: inactive; HIF-2a block: inactive; Peg3 promoter: inactive; MITF TRPM1 inh: inactive; Shn3 3UTR inh: inactive; CF NFkB block: inactive

Assay outcomes as filed in PubChem.
